Bioassay records deposited in PubChem by National Center for Advancing Translational Sciences (NCATS).
Rows were chosen to be rich in hits. Some 19% of all compounds tested hit in one or more screens of this group.
DT40 TDP1 CPT: growth inhibition of DT40 Tdp1-/-;hTDP1 cells with camptothecin (screen for TDP1 inhibitors). chicken DT40 Tdp1-/-;hTDP1 cells + 20 nM CPT, ATP luminescence, 48 h. Potency, µM (highest dose often 46.2 µM), without a hit: top-dose activity change, negative = growth inhibition, most hits filed as inhibitors. 420,000 compounds, 12% hits. AID 686979; note: potency is the fitted concentration of half-maximal effect; nearly all actives have a fitted effect of over 55% in size
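Cell growth measured by CellTiter-Glo luminescence after a minimum 48 h, 37 C compound exposure with 20 nM CPT in Tdp1-knockout DT40 cells stably expressing hTDP1, seeded 400/well; qHTS titration format.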
DT40 TDP1 no CPT: qHTS for Inhibitors of human tyrosyl-DNA phosphodiesterase 1 (TDP1): qHTS in cells in absence of CPT | Potency, µM (series often up to 46.2 µM), for inactives: at the highest dose activity change, negative = growth inhibition, actives largely listed as inhibitors | DT40 Tdp1-/- hTDP1 cells, no CPT, ATP luminescence, 48 h | 420,000 compounds, 15% hits; note: potency is the fitted concentration of half-maximal effect; nearly all actives have a fitted effect of over 55% in size
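Chicken DT40 Tdp1-/- cells complemented with human TDP1, screened without camptothecin (DMSO vehicle only), 400 cells/well. Compounds pin-transferred, cells incubated at 37 °C for at least 48 hr. Growth read as ATP-dependent luminescence (CellTiter-Glo, 30 min at RT).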
HT1080NT lethal: kills 2HG-producing HT-1080-NT fibrosarcoma cells | HT-1080-NT fibrosarcoma viability, CellTiter-Glo ATP luminescence, 48 h | Potency, µM (highest dose often 46.1 µM), inactives show at the top dose activity, negative = less viability, usual class: cytotoxic | 360,000 compounds, 1.6% hits;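 note: NT is the 2HG producing partner of a matched IDH1 knockdown line; potency is the fitted concentration of half-maximal effect; 0% = DMSO-treated cells and -100% = media-only wells without cells; nearly all actives have a fitted effect of over 55% in size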
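HT-1080-NT fibrosarcoma cells (2HG-overproducing), 750 cells/well in RPMI with 5% FBS, dosed after 2 h and incubated 48 h at 37C. CellTiter-Glo luminescence normalized to DMSO and no-cell wells; concentration-response curves fitted and classed.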
HT1080 IDH1KD tx: toxicity to HT-1080 IDH1 knockdown cells (counter line). HT-1080 IDH1 knockdown viability, ATP luminescence, 48 h. Potency, µM (top dose mostly 46.1 µM), for the others: at the top dose activity, negative = toxicity, actives largely listed as cytotoxic. 360,000 compounds, 2% hits;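 note: potency is the fitted concentration of half-maximal effect; 0% = DMSO wells and -100% = cell-free medium wells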
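IDH1KD HT-1080 cells, 750/well, RPMI + 5% FBS; compound pinned after 2 h settling; 48 h, 37 °C; CellTiter-Glo luminescence; % activity normalised to DMSO and no-cell wells; curves fitted, classed by r2 and efficacy.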
IL1B secr inh: inhibitors of inflammasome signaling (IL-1 beta secretion). THP-1 LPS/ATP IL-1B secretion, AlphaLISA, 16 h; hits give low values. activity change, % at 57.5 µM. 360,000 compounds, 4.7% hits. AID 743279; in the data active = activity change below about -50%; inconclusive = mostly about -30% to -49%
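THP-1 cells pretreated 1 hr with compounds (up to 57.5 uM final), then stimulated with LPS (250 ng/mL final) plus ATP (1.25 mM final); secreted IL-1B measured by AlphaLISA after 16 hr, decreased signal indicating inhibition.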
* hit, by the source's call; u = inconclusive; x = no result given; [ ] = another dose, or the depositor's remark. Unless noted, calls come from the whole dose curve; as a rule, active = well fitted curve in the direction sought with a large enough effect; inconclusive = small, poorly fitted or top-dose-only effect, or another doubt; inactive = no such curve, though single readings can be large; an effect the other way counts as inactive or inconclusive. Unless noted, % is set by controls: 0 for no effect and ±100 for the full control effect.

SMILES | DT40 TDP1 CPT | DT40 TDP1 no CPT | HT1080NT lethal | HT1080 IDH1KD tx | IL1B secr inh
COc1ccc2[nH]c(=O)c(CN(Cc3nnnn3Cc3ccco3)C3CCCCC3)cc2c1 | u | 16µM* | 0% | 0% | -11
C=CCN(c1ccccc1OC)S(=O)(=O)c1cccc(C(=O)OCC(=O)c2c(N)n(C)c(=O)n(C)c2=O)c1 | u | 18µM* | -6% | -1% | 6
CCCn1c(-c2cccc(Br)c2)nc2ccccc21 | -18% | -26% | x | x | x
CCc1c(C)sc2c1CCN(Cc1ccc(F)cc1)C2c1ccccc1 (centres undefined) | u | 4.6µM* | x | x | x
COc1ccc(N2CCN(CCCNC(=O)C3COc4ccc(OC)cc4C3)CC2)cc1 (centres undefined) | 15µM* | 21µM* | x | x | x
CCOc1ccc(NC(=O)CN(C)C(=O)c2ccc3nc(CC)c(CC)nc3c2)cc1OCC | 2% | -19% | 1% | 2% | -5
CCOC1=C2[C@@H](CN(S(=O)(=O)c3ccc(C)cc3)[C@H]2c2cccc3ccccc23)[C@H]2C(=O)NC(=O)[C@H]2C1 | u | u | -3% | -11% | 2
Fc1ccc(Nc2ccnc(Nc3ccc(F)cc3)n2)cc1 | 16µM* | 18µM* | u | u | -94*
CCCCOc1ccc(OCCNS(=O)(=O)N(C)C)cc1 | u | u | -25% | -3% | -30
CN(C)CCCN(C(=O)c1ccc(C(=O)c2ccccc2)cc1)c1nc2c(F)cccc2s1 | -28% | -12% | -26% | -7% | u
O=C(COc1ccccc1C(=O)Nc1ccccc1)NCCCCc1ccccc1 | u | 18µM* | -11% | -24% | x
COc1ccc(C2(c3ccc(OC)cc3)NC(=O)N(CC(=O)NC3(C#N)CCCCC3)C2=O)cc1 | 7% | 12% | -10% | 0% | -4
Cc1cccc(CSC2=NCCN2S(=O)(=O)c2ccc(F)cc2)c1 | 16µM* | u | -7% | -18% | -10
Cc1ccc(NC(=O)c2ccc3ccccc3n2)cc1S(=O)(=O)N1CCOCC1 | u | 15µM* | -18% | -20% | 41
CC1(C(=O)NS(=O)(=O)c2cccc(C#N)c2)CCN1C(=O)Cc1ccc(-c2ccccc2)cc1 (centres undefined) | -15% | -25% | 8% | 7% | 46
COc1cc(OC)cc(-c2noc(-c3csc([C@@H]4C[C@H](O)[C@@H](CO)O4)n3)n2)c1 | u | 15µM* | 7% | 2% | u
COc1cc(-c2cc(NC=O)c3ncc(-c4ccc(C(C)=O)cc4)n3c2)ccc1O | 9.2µM* | 8.2µM* | u | 18µM* | 14
CCC(C)(Oc1ccc(C2(c3ccc(OC(C)(CC)C(=O)O)cc3)CCCCC2)cc1)C(=O)O (centres undefined) | 10% | 5% | x | x | x
COc1ccc(CNC(=O)C(c2cccs2)N(Cc2ccco2)C(=O)Cc2cccs2)cc1 (centres undefined) | u | 23µM* | -16% | -25% | u
CC1(C(=O)NS(=O)(=O)c2ccccc2Cl)CCN1C(=O)COc1ccc(Cl)cc1 (centres undefined) | 0% | 0% | 8% | 4% | 6
O=C(Cn1cncn1)c1ccccc1Br | 6% | 17% | 1% | 6% | 26
CCN(CC)C1Oc2cc3c(cc2C(c2cccc(OC)c2O)C1C)OCO3 (centres undefined) | u | 23µM* | u | u | -25
CCCCNC(=O)NNC(=O)c1cc(C)on1 | 7% | 18% | 21% | 27% | 0
N#Cc1nc(COc2ccc(Cl)cc2)oc1N1CCCCCC1 | -9% | -25% | -14% | -11% | -59*
